In ChEMBL document CHEMBL1961873, “Compounds: GSK PKIS; Assays: Nanosyn kinase panel” (2012):

Assays:
[1] = biological target: T1, Inhibitor of nuclear factor kappa-B kinase subunit epsilon (Homo sapiens) (UniProt Q14164); details: at 1 µM;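 further: reported values are averaged percent inhibition figures against human IKKε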
T1 sequence (whole entry): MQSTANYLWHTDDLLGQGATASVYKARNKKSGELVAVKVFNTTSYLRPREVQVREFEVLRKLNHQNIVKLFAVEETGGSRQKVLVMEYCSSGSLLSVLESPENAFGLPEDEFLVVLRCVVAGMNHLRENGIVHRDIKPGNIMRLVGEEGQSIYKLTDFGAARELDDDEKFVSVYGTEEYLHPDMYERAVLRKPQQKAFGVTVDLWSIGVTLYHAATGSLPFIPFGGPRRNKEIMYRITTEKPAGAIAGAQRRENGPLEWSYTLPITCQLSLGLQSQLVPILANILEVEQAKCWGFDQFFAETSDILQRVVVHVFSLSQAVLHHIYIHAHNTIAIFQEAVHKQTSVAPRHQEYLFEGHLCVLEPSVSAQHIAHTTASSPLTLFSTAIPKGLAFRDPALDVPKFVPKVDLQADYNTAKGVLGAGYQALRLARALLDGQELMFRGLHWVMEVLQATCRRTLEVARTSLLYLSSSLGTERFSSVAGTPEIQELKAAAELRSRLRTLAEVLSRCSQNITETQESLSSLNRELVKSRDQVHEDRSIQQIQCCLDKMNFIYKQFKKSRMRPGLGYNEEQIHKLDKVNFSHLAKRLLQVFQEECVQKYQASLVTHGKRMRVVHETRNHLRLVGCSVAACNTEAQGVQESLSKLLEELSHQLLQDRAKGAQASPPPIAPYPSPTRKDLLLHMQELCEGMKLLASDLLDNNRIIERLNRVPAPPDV

[2] = biological target: T2, Serine/threonine-protein kinase Nek1 (Homo sapiens) (UniProt Q96PY6); details: at 0.1 µM
T2 sequence (whole entry): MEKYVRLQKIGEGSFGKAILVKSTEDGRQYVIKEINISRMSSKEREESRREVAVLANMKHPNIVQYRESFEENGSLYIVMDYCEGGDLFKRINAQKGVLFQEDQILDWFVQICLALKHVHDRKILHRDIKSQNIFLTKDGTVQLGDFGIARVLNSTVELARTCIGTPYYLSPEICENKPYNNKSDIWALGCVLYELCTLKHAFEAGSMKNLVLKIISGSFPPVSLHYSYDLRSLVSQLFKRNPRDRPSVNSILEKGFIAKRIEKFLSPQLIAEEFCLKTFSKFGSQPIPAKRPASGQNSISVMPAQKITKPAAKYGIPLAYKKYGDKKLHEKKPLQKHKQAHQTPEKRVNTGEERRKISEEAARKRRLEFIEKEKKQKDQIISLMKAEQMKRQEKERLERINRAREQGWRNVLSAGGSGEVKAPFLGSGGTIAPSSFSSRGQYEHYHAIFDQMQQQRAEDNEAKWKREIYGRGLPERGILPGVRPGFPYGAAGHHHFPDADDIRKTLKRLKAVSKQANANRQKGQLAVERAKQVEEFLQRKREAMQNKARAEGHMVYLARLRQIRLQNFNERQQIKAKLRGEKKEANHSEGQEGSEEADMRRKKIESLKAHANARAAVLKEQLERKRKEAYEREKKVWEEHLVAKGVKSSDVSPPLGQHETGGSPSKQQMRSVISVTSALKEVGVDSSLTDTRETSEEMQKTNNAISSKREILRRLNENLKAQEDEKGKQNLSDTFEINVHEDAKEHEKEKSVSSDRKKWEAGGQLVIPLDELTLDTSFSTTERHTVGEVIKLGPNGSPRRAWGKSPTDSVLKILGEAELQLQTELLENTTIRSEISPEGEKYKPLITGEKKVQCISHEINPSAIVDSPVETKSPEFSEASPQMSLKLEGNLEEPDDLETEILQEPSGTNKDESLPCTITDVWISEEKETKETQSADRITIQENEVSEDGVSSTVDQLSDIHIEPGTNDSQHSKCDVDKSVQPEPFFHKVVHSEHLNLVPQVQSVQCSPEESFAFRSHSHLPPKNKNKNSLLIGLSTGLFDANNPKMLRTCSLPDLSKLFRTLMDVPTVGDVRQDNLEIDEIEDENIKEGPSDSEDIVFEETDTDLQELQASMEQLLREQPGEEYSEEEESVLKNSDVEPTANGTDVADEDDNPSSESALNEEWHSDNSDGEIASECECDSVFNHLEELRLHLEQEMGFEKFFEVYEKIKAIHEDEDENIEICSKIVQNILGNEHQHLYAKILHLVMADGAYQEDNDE

[3] = biological target: T2, Serine/threonine-protein kinase Nek1 (Homo sapiens); details: at 1 µM
[4] = biological target: T3, Serine/threonine-protein kinase Nek2 (Homo sapiens) (UniProt P51955); details: at 0.1 µM
T3 sequence (whole entry): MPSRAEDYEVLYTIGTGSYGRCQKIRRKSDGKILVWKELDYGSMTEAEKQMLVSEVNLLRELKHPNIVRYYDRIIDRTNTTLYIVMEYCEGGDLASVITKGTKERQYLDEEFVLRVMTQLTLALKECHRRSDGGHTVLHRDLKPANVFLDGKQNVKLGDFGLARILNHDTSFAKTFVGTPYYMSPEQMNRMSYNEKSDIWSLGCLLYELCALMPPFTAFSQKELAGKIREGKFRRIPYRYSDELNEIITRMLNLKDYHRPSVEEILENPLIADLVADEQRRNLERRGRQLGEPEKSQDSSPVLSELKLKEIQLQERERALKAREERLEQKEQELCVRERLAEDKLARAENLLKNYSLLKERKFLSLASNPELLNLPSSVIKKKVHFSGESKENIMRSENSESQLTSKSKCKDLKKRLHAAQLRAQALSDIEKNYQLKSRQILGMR

[5] = biological target: T3, Serine/threonine-protein kinase Nek2 (Homo sapiens); details: at 1 µM
[6] = biological target: Serine/threonine-protein kinase Nek6 (Homo sapiens) (UniProt Q9HC98); details: at 0.1 µM
Chain of Serine/threonine-protein kinase Nek6 (Homo sapiens) (Q9HC98 whole entry): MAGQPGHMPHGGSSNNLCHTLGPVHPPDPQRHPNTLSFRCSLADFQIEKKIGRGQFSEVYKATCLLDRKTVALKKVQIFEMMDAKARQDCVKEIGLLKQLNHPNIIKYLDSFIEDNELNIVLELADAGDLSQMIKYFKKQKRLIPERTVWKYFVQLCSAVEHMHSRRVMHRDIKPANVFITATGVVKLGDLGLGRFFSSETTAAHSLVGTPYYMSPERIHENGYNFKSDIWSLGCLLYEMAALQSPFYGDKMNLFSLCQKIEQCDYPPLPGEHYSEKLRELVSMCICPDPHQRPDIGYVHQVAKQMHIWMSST

[7] = biological target: Serine/threonine-protein kinase Nek6 (Homo sapiens) (UniProt Q9HC98); details: at 1 µM
[8] = biological target: Serine/threonine-protein kinase Nek7 (Homo sapiens) (UniProt Q8TDX7); details: at 0.1 µM
Chain of Serine/threonine-protein kinase Nek7 (Homo sapiens) (Q8TDX7 whole entry, looked up): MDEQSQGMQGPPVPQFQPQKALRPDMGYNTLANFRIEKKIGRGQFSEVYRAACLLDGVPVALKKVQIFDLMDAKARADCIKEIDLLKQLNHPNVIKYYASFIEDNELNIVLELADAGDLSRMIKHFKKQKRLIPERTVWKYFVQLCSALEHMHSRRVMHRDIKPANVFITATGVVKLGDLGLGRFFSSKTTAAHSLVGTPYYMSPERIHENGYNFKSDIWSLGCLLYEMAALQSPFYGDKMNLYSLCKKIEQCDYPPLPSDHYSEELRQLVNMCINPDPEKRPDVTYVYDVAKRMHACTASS

[9] = biological target: Serine/threonine-protein kinase Nek7 (Homo sapiens) (UniProt Q8TDX7); details: at 1 µM
[10] = biological target: T4, Serine/threonine-protein kinase Nek9 (Homo sapiens) (UniProt Q8TD19); details: at 0.1 µM
T4 sequence (whole entry): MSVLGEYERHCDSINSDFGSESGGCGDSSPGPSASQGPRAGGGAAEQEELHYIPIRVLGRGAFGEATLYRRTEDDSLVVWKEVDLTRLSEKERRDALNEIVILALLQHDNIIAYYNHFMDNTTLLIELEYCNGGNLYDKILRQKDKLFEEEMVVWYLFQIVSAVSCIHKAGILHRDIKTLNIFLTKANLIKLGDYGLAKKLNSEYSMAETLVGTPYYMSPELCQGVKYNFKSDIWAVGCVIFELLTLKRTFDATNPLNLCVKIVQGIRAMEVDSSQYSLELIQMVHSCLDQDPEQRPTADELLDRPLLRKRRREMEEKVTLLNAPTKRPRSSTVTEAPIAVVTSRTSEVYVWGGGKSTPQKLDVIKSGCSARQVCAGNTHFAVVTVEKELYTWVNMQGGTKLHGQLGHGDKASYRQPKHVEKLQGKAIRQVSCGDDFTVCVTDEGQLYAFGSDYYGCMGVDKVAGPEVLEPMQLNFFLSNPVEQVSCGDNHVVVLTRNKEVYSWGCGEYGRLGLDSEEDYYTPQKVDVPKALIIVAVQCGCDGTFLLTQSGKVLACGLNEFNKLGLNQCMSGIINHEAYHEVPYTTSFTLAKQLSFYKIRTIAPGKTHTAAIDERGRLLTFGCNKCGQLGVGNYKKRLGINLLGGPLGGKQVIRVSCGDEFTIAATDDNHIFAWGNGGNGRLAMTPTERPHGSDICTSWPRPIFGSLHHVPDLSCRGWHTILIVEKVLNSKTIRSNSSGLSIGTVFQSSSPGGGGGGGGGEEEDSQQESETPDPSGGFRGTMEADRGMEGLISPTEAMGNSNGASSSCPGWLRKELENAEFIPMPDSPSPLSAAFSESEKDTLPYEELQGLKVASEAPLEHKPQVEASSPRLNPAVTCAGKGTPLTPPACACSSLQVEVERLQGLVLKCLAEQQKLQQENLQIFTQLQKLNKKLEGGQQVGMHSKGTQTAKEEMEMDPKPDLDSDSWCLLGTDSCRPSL

[11] = biological target: T4, Serine/threonine-protein kinase Nek9 (Homo sapiens); details: at 1 µM
[12] = biological target: Serine/threonine-protein kinase PLK1 (Homo sapiens) (UniProt P53350); details: at 0.1 µM
Chain of Serine/threonine-protein kinase PLK1 (Homo sapiens) (P53350 whole entry): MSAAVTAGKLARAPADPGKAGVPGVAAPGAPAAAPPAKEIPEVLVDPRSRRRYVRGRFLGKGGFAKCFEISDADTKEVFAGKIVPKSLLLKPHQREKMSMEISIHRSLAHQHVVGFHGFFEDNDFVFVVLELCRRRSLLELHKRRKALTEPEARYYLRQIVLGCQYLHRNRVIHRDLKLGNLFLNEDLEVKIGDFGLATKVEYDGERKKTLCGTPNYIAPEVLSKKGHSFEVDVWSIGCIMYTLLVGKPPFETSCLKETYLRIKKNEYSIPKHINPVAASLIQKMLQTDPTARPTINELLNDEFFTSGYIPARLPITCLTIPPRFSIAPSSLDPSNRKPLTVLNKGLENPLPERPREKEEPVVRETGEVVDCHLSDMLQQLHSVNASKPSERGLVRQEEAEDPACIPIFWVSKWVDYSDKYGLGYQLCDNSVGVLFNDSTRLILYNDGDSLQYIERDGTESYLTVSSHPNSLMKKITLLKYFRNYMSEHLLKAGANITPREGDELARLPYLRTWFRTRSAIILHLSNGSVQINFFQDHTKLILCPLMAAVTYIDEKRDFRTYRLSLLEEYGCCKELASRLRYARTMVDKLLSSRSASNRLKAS

[13] = biological target: Serine/threonine-protein kinase PLK1 (Homo sapiens) (UniProt P53350); details: at 1 µM
[14] = biological target: T5, Dual specificity protein kinase TTK (Homo sapiens) (UniProt P33981); details: at 0.1 µM
T5 sequence (whole entry): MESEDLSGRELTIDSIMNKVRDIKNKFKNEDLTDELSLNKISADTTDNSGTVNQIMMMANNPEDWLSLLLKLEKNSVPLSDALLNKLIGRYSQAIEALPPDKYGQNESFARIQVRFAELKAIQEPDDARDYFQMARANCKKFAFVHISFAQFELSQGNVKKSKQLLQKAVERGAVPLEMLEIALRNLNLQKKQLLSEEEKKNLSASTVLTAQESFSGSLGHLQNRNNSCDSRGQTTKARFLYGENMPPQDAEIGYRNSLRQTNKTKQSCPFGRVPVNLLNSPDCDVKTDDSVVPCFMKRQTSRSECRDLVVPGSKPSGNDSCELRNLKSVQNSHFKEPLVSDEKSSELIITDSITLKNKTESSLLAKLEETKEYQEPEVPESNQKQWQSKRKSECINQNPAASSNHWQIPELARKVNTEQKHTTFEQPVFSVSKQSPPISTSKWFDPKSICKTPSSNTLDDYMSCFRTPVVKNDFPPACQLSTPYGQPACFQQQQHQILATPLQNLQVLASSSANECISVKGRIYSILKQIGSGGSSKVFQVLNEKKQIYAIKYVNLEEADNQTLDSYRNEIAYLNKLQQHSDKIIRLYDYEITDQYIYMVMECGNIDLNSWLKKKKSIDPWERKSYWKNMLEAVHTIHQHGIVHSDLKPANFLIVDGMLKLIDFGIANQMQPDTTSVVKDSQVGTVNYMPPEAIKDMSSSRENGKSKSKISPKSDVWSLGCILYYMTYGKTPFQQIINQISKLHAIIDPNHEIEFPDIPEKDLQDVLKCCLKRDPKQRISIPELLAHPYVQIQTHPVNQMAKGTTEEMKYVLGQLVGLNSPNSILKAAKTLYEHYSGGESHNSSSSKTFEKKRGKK

[15] = system: T6, Receptor-type tyrosine-protein kinase FLT3 (Homo sapiens), P36888 [D835Y]; details: at 1 µM
T6 sequence (whole entry): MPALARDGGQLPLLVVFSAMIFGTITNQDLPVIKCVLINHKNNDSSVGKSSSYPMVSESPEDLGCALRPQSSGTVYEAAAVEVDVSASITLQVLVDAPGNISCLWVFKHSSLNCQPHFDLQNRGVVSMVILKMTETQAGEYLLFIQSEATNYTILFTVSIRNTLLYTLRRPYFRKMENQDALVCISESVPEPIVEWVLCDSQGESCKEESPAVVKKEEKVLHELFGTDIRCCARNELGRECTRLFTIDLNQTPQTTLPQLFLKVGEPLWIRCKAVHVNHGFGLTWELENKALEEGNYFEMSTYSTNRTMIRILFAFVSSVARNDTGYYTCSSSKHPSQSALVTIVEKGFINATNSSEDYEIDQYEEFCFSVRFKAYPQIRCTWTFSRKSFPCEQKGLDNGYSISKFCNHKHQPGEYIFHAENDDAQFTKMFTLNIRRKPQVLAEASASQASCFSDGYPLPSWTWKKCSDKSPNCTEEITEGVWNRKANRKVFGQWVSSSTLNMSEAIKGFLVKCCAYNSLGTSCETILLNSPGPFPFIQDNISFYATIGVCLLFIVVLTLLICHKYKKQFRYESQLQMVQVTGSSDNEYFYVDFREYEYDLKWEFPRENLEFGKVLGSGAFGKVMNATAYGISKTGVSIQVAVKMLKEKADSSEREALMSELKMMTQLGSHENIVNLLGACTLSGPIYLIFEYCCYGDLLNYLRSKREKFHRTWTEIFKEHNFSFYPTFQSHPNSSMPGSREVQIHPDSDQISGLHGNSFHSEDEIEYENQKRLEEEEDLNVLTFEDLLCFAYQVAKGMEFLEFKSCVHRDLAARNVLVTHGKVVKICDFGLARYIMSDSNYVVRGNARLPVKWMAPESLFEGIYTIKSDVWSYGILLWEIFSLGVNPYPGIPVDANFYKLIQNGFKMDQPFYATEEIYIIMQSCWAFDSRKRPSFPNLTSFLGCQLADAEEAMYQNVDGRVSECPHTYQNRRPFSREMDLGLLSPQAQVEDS

[16] = biological target: Vascular endothelial growth factor receptor 3 (Homo sapiens) (UniProt P35916); details: at 0.1 µM
Chain of Vascular endothelial growth factor receptor 3 (Homo sapiens) (P35916 whole entry): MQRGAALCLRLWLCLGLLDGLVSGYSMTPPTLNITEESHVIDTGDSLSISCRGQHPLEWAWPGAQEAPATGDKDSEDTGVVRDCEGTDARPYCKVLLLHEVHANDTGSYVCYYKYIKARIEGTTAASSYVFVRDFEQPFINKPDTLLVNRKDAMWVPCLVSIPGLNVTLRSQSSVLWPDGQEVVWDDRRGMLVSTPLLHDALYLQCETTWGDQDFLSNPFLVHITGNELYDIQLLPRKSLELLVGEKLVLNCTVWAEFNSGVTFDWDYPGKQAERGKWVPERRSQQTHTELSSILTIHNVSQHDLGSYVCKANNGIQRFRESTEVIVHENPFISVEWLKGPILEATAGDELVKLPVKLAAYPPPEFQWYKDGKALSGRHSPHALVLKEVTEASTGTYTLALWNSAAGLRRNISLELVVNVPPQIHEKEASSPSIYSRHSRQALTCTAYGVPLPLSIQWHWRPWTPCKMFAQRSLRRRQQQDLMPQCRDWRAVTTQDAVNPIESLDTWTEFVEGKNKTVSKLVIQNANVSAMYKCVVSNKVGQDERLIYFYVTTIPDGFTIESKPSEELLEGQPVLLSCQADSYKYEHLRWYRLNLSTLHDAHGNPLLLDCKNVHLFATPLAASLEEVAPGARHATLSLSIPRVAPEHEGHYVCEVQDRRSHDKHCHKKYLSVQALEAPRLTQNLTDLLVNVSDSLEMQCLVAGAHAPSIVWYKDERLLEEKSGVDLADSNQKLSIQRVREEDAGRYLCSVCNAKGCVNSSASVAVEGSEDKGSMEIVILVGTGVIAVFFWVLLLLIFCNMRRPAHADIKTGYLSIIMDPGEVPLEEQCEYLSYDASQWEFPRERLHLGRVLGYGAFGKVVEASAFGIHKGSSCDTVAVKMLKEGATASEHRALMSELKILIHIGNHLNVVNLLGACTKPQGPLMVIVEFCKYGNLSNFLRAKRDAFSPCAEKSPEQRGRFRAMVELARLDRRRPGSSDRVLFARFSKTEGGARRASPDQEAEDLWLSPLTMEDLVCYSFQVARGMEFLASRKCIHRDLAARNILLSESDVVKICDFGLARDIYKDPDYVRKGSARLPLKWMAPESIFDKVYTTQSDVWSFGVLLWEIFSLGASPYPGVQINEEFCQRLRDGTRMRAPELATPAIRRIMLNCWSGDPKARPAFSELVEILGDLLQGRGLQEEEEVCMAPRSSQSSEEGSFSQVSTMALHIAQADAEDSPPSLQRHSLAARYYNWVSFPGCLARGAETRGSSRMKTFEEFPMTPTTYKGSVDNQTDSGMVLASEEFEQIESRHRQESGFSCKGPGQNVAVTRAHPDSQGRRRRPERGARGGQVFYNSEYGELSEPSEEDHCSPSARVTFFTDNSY

[17] = biological target: Vascular endothelial growth factor receptor 3 (Homo sapiens) (UniProt P35916); details: at 1 µM
[18] = biological target: Macrophage colony-stimulating factor 1 receptor (Homo sapiens) (UniProt P07333); details: at 0.1 µM
Chain of Macrophage colony-stimulating factor 1 receptor (Homo sapiens) (P07333 whole entry): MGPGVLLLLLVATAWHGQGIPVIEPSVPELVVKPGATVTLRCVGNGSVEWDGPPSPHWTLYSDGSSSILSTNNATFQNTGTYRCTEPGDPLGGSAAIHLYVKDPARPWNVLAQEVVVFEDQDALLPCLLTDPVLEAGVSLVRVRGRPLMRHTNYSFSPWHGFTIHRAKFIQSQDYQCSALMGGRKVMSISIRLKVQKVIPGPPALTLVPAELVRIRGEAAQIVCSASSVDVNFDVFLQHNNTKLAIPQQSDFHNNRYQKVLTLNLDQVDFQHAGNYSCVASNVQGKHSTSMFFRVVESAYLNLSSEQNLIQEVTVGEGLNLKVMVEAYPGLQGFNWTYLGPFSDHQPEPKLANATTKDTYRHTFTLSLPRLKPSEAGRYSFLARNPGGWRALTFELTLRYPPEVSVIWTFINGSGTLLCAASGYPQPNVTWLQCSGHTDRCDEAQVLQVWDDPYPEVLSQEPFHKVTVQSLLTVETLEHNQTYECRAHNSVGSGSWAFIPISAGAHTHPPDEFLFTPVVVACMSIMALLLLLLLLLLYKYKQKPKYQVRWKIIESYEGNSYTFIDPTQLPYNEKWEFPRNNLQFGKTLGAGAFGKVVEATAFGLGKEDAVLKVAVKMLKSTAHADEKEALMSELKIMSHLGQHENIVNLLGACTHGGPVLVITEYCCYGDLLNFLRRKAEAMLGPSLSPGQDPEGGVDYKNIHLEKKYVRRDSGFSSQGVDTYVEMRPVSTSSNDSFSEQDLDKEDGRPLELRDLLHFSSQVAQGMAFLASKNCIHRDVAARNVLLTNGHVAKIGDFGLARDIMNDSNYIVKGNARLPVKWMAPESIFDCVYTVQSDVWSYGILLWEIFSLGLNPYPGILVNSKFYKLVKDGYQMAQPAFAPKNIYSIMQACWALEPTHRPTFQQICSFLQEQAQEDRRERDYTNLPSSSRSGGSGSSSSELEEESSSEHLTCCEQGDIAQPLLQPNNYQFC

[19] = biological target: Macrophage colony-stimulating factor 1 receptor (Homo sapiens) (UniProt P07333); details: at 1 µM
[20] = biological target: Tyrosine-protein kinase Fyn (Homo sapiens) (UniProt P06241); details: at 0.1 µM
Chain of Tyrosine-protein kinase Fyn (Homo sapiens) (P06241 2-537 limits assumed): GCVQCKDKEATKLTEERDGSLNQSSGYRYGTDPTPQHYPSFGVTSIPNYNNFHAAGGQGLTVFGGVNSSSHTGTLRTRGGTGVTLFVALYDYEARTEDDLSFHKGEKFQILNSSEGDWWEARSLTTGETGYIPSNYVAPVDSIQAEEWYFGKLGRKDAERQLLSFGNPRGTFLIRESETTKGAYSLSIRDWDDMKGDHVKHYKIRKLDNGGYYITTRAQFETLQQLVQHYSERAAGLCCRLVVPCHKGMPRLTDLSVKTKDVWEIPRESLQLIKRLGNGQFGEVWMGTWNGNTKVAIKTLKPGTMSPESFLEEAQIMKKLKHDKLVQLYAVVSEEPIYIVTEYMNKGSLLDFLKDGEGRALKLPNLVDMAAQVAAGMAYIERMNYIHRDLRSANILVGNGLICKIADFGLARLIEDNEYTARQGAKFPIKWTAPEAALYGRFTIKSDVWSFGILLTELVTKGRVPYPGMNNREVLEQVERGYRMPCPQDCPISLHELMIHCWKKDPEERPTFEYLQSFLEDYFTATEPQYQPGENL

| Compound | inhibition [1] [%] | inhibition [2] [%] | inhibition [3] [%] | inhibition [4] [%] | inhibition [5] [%] | inhibition [6] [%] | inhibition [7] [%] | inhibition [8] [%] | inhibition [9] [%] | inhibition [10] [%] | inhibition [11] [%] | inhibition [12] [%] | inhibition [13] [%] | inhibition [14] [%] | inhibition [15] [%] | inhibition [16] [%] | inhibition [17] [%] | inhibition [18] [%] | inhibition [19] [%] | inhibition [20] [%] |
| --- | --- | --- | --- | --- | --- | --- | --- | --- | --- | --- | --- | --- | --- | --- | --- | --- | --- | --- | --- | --- |
| CNC(=O)c1cc(-c2ccc(F)cc2)cc(-c2ccc(S(=O)(=O)N3CCCC3)cc2)c1N | 3.73 | 1.09 | 2.25 | 4.19 | 2.55 | 3.41 | 2.7 | 3.41 | 7.48 | 5.37 | 7.69 | 2.97 | 3.38 | 4.67 | 5.93 | 0.74 | 2.49 | 0.47 | 1.28 | 1.22 |
| COc1cc(N2CCN(C(C)C)CC2)ccc1Nc1nc(Nc2ccc(F)cc2C(N)=O)c2cc[nH]c2n1 | 4.36 | 3.16 | 11.2 | 3.34 | 2.89 | 2.32 | 5.57 | 2.07 | 7.1 | 4.13 | 13.5 | 16 | 64.8 | 83 | 40.7 | 3.45 | 2.68 | 11.7 | 48.1 | 2.48 |
